Inconclusive results are not listed. Unmarked numbers belong to inactive results. Calls of active or inactive are those of the source. Calls come from the whole dose curve; as a rule, active = well fitted inhibition curve with a large enough effect; inconclusive = small, poorly fitted or top-dose-only effect; inactive = flat fitted curve, though single readings scatter.
These molecules were tested on CP215 (assay: qHTS profiling for inhibitors of Plasmodium falciparum proliferation (AID 504749; note: nearly all actives have a fitted effect of over 60% in size;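 for activity, negative = inhibition: 0% = DMSO vehicle and full inhibition = artemisinin control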)). Conditions: P. falciparum in erythrocytes, SYBR Green DNA, 72 h; series mostly up to 28.7 µM; activity, negative = inhibition: at the top concentration.
In short: (§1)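 Infected RBCs, 0.3% parasitemia/2.5% Hct final; cpd 72 h, 37 C, 5% CO2; lysis buffer with saponin/triton/SYBR Green I, o/n RT dark; FI 485/535; norm. to artemisinin (0.29 uM) and DMSO.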
Potency is the fitted concentration of half-maximal effect.

SMILES | activity, negative = inhibition
O=C(NCCO[N+](=O)[O-])c1cccnc1 | 15.3%
CCCCc1ccc2nc(NC(=O)OC)[nH]c2c1 | -6.72% [at 12.8 µM]
O=C(O)c1cccc(-c2noc(-c3ccccc3F)n2)c1 | -0.439%
O=C(O)c1cc(=O)c2c(OCC(O)COc3cccc4oc(C(=O)O)cc(=O)c34)cccc2o1 | 1.72%
CC1(C)NC(=O)N(c2ccc([N+](=O)[O-])c(C(F)(F)F)c2)C1=O | 3.96%
O=C(O)CCNC(=O)c1ccc(N=Nc2ccc(O)c(C(=O)O)c2)cc1 | -7.34%
Cc1ncc([N+](=O)[O-])n1CC(C)O (stereo not drawn) | -2.02%
Cc1nc2n(c(=O)c1CCN1CCC(c3noc4cc(F)ccc34)CC1)CCCC2 | -8.46%
N[C@@H](Cc1cc(I)c(Oc2cc(I)c(O)c(I)c2)c(I)c1)C(=O)O | -0.578%

What follows are molecules tested on CP217 in the same assay as above. Conditions: P. falciparum in erythrocytes, SYBR Green DNA, 72 h; series mostly up to 28.7 µM; activity, negative = inhibition: at the top concentration.
In short: as §1

SMILES | activity, negative = inhibition | Potency
Nc1ccc(S(N)(=O)=O)cc1 | 2.26% | –
C[C@H](Cn1cnc2c(N)ncnc21)OCP(=O)(O)O | 0.402% | –
CCOc1cc(CC(=O)N[C@@H](CC(C)C)c2ccccc2N2CCCCC2)ccc1C(=O)O | -2.19% [at 12.8 µM] | –
Oc1ccc(OCc2ccccc2)cc1 | -15.1% [at 12.8 µM] | –
Cc1cccc(C)c1OCC(=O)N[C@@H](Cc1ccccc1)[C@@H](O)C[C@H](Cc1ccccc1)NC(=O)[C@H](C(C)C)N1CCCNC1=O | – | 3.98 µM (active)
CNC[C@@H](O)[C@@H](O)[C@H](O)[C@H](O)CO | 4.88% | –
CCC1=C(C)CN(C(=O)NCCc2ccc(S(=O)(=O)NC(=O)NC3CCC(C)CC3)cc2)C1=O (stereo not drawn) | 2.71% | –
COc1cc(OC)c(C(=O)CCCN2CCCC2)c(OC)c1 | 4.26% [at 12.8 µM] | –
O=P(O)(O)C(O)(Cn1ccnc1)P(=O)(O)O | 11% | –
c1ccc2[nH]c(-c3cscn3)nc2c1 | -14.8% | –
Cc1cc2cc3c(C)cc(=O)oc3c(C)c2o1 | 3.97% [at 12.8 µM] | –
CC(C)[C@H](N)C(=O)OCCOCn1cnc2c(=O)[nH]c(N)nc21 | 0.0676% | –
CCCCN(CCCC)CCC(O)c1cc2c(Cl)cc(Cl)cc2c2cc(C(F)(F)F)ccc12 (stereo not drawn) | – | 0.0126 µM (active)
Nc1cc(C(Cl)=C(Cl)Cl)c(S(N)(=O)=O)cc1S(N)(=O)=O | 7.48% [at 12.8 µM] | –
C[C@]12CCC(=O)C=C1CC[C@@H]1[C@H]2[C@@H](O)C[C@@]2(C)[C@H]1CC[C@]2(O)C(=O)CO | 1.43% | –
Cc1c(OCC(F)(F)F)ccnc1CS(=O)c1nc2ccccc2[nH]1 (stereo not drawn) | -9.64% | –
C[Se]CCC(N)C(=O)O (stereo not drawn) | -8.47% | –
CN(C)c1ccc2nc3ccc(=[N+](C)C)cc-3sc2c1 | – | 0.0891 µM (active)
O=C(NCCO[N+](=O)[O-])c1cccnc1 | -7.57% | –
CCCCc1ccc2nc(NC(=O)OC)[nH]c2c1 | 0.515% [at 12.8 µM] | –
O=C(O)c1cccc(-c2noc(-c3ccccc3F)n2)c1 | -3.88% | –
O=C(O)c1cc(=O)c2c(OCC(O)COc3cccc4oc(C(=O)O)cc(=O)c34)cccc2o1 | -2.33% | –
CC1(C)NC(=O)N(c2ccc([N+](=O)[O-])c(C(F)(F)F)c2)C1=O | 1.91% | –
O=C(O)CCNC(=O)c1ccc(N=Nc2ccc(O)c(C(=O)O)c2)cc1 | 2.49% | –
Cc1ncc([N+](=O)[O-])n1CC(C)O (stereo not drawn) | 2.86% | –
Cc1nc2n(c(=O)c1CCN1CCC(c3noc4cc(F)ccc34)CC1)CCCC2 | 3.57% | –
N[C@@H](Cc1cc(I)c(Oc2cc(I)c(O)c(I)c2)c(I)c1)C(=O)O | -3.39% | –

The molecules below were run on CP237 in the same assay as above. Conditions: P. falciparum in erythrocytes, SYBR Green DNA, 72 h; series mostly up to 28.7 µM; activity, negative = inhibition: at the top concentration.
In short: as §1

SMILES | activity, negative = inhibition | Potency
Nc1ccc(S(N)(=O)=O)cc1 | -11% | –
C[C@H](Cn1cnc2c(N)ncnc21)OCP(=O)(O)O | 7.86% | –
CCOc1cc(CC(=O)N[C@@H](CC(C)C)c2ccccc2N2CCCCC2)ccc1C(=O)O | 3.15% [at 12.8 µM] | –
Oc1ccc(OCc2ccccc2)cc1 | -10.8% [at 12.8 µM] | –
Cc1cccc(C)c1OCC(=O)N[C@@H](Cc1ccccc1)[C@@H](O)C[C@H](Cc1ccccc1)NC(=O)[C@H](C(C)C)N1CCCNC1=O | – | 2.82 µM (active)
CNC[C@@H](O)[C@@H](O)[C@H](O)[C@H](O)CO | 4.28% | –
CCC1=C(C)CN(C(=O)NCCc2ccc(S(=O)(=O)NC(=O)NC3CCC(C)CC3)cc2)C1=O (stereo not drawn) | 1.46% | –
COc1cc(OC)c(C(=O)CCCN2CCCC2)c(OC)c1 | -19.7% [at 12.8 µM] | –
O=P(O)(O)C(O)(Cn1ccnc1)P(=O)(O)O | 0.562% | –
c1ccc2[nH]c(-c3cscn3)nc2c1 | 0.355% | –
Cc1cc2cc3c(C)cc(=O)oc3c(C)c2o1 | 1.64% [at 12.8 µM] | –
CC(C)[C@H](N)C(=O)OCCOCn1cnc2c(=O)[nH]c(N)nc21 | 11.4% | –
CCCCN(CCCC)CCC(O)c1cc2c(Cl)cc(Cl)cc2c2cc(C(F)(F)F)ccc12 (stereo not drawn) | – | 0.0056 µM (active)
Cc1cc(=O)oc2cc(O)ccc12 | -8.71% [at 12.8 µM] | –
Nc1cc(C(Cl)=C(Cl)Cl)c(S(N)(=O)=O)cc1S(N)(=O)=O | 1.04% [at 12.8 µM] | –
C[C@]12CCC(=O)C=C1CC[C@@H]1[C@H]2[C@@H](O)C[C@@]2(C)[C@H]1CC[C@]2(O)C(=O)CO | 8.97% | –
Cc1c(OCC(F)(F)F)ccnc1CS(=O)c1nc2ccccc2[nH]1 (stereo not drawn) | -17.7% | –
C[Se]CCC(N)C(=O)O (stereo not drawn) | -1.21% | –
CN(C)c1ccc2nc3ccc(=[N+](C)C)cc-3sc2c1 | – | 0.0126 µM (active)
O=C(NCCO[N+](=O)[O-])c1cccnc1 | -5.41% | –
CCCCc1ccc2nc(NC(=O)OC)[nH]c2c1 | -15.8% [at 12.8 µM] | –
O=C(O)c1cccc(-c2noc(-c3ccccc3F)n2)c1 | -2.45% | –
O=C(O)c1cc(=O)c2c(OCC(O)COc3cccc4oc(C(=O)O)cc(=O)c34)cccc2o1 | 3.59% | –
CC1(C)NC(=O)N(c2ccc([N+](=O)[O-])c(C(F)(F)F)c2)C1=O | -10.6% | –
O=C(O)CCNC(=O)c1ccc(N=Nc2ccc(O)c(C(=O)O)c2)cc1 | -11.8% | –
Cc1ncc([N+](=O)[O-])n1CC(C)O (stereo not drawn) | 3.91% | –
N[C@@H](Cc1cc(I)c(Oc2cc(I)c(O)c(I)c2)c(I)c1)C(=O)O | -6.74% | –

Source: PubChem BioAssay (NCATS)
